Test results: ChEMBL document CHEMBL3988442, “University of Dundee, Small-Polar-MMV Screening Library” (2021)
The whole screen tested about 48,000 compounds, of which about 13,000 (27%) showed an effect of 50% or more. This is one part of the list.

System: Wolbachia pipientis
Experiment: Anti-Wolbachia Cell-Based Screen
Format: functional
Design: scale not given: in the data most compounds retested in dose-response had high values
Conditions: 5 µM

| SMILES | Percent Effect |
| --- | --- |
| Cc1cnc(N2CCCC3(CCCN3CC(=O)N(C)C)C2)nc1.O=C(O)C(F)(F)F (stereo not drawn) | -1.71% |
| CNC(=O)c1cn(C(C)(C)C)c2ncccc12 | 127% |
| COCCN1CCN(S(=O)(=O)C2CC2)Cc2ccc(C)nc21.O=C(O)C(F)(F)F | 0.9634% |
| CN1CCN(S(=O)(=O)C2CC2)Cc2cccnc21 | 113.9% |
| Cc1cc(N(C)C)nc(N2CCCC2c2cccnc2)n1 (stereo not drawn) | 6.252% |
| Cc1noc(C)c1CN1C[C@H]2CN(Cc3cccc(F)c3)C[C@H]2C1.O=C(O)C(F)(F)F.O=C(O)C(F)(F)F | 97.06% |
| CC(=O)N1CCC2(CC1)c1ncc(-c3cccnc3)n1CCN2C | 84.46% |
| O=C(O)C(F)(F)F.O=C(c1ccncc1F)N1C[C@@H]2OCCN(CC3CC3)[C@@H]2C1 | -13.64% |
| O=C1Nc2ccccc2CC12CCCN2Cc1cccnc1 (stereo not drawn) | 106.6% |
| O=C(NCCc1ccncc1)[C@H]1CC[C@@H]2[C@@H](CCN2CC2CC2)O1.O=C(O)C(F)(F)F.O=C(O)C(F)(F)F | 1.654% |
| O=C1CSC(c2ccsc2)c2c(n(C3CCOCC3)[nH]c2=O)N1 (stereo not drawn) | 12.85% |
| CN(C)[C@@H]1CN(C(=O)Cc2ccsc2)[C@@H]2CCCO[C@H]12.O=C(O)C(F)(F)F | 105.5% |
| CC(C)OC(=O)N1C[C@H]2CC[C@@H]1CN(Cc1cccnc1)C2 | -10.82% |
| O=S(=O)(C1CC1)N1CCC2(CCCN(Cc3ccccn3)C2)CC1 | 112.9% |
| CN(CCc1ccccc1)Cc1nc2c(cnn2C)c(=O)[nH]1 | 101% |
| COCCN1C[C@@H](C)[C@@]2(COCCN(C(=O)c3ccccn3)C2)C1.O=C(O)C(F)(F)F.O=C(O)C(F)(F)F | -2.288% |
| CC(C)CN1CCCC2(CCN(c3ccc(C#N)cn3)C2)C1.O=C(O)C(F)(F)F (stereo not drawn) | -6.214% |
| CC(C)(C)n1cc(C(=O)NCCCn2ccnc2)c2cccnc21 | 3.37% |
| N#Cc1cccc(CN2CCO[C@@H]3CNC[C@@H]32)c1 | -0.4846% |
| CS(=O)(=O)N1CCC2(CCCN(Cc3ccccn3)C2)CC1.O=C(O)C(F)(F)F | 4.513% |
| Cn1cnc(S(=O)(=O)N2C[C@H]3CN(Cc4ccccn4)C[C@H]3C2)c1.O=C(O)C(F)(F)F.O=C(O)C(F)(F)F | 1.449% |
| CC(C)(O)CNc1ccc(C#N)c(C(F)(F)F)c1 | 7.337% |
| O=C1CO[C@@H]2CNC[C@H]2N1CC1CC1 | -15.76% |
| CC(Cn1cccn1)NCc1nc(-c2cccs2)no1 (stereo not drawn) | -0.9937% |
| Cc1cc(CN2CC[C@H]3C[C@H](C(=O)N(C)C)O[C@@H]3C2)no1 | -3.331% |
| O=C(c1cccc(-n2cnnn2)c1)N1CCC2(CC1)OCCO2 | 106.4% |

| SMILES | Percent Effect |
| --- | --- |
| CN(c1ncccc1C#N)C1CCN(CCc2ccncc2)CC1 | -9.489% |
| CS(=O)(=O)N1CCN(CC2CC2)c2ncccc2C1 | 6.456% |
| Cc1ccc2c(c1)C1(CCNCC1)CC2NCCO.Cl.Cl (stereo not drawn) | 90.17% |
| COc1ccc(CN2C[C@H]3CCC[C@@H](CN(C)C)[C@H]3C2)cn1.O=C(O)C(F)(F)F.O=C(O)C(F)(F)F | 10.6% |
| Cc1cc(C(=O)N[C@H]2COC[C@@H]2N2CCOCC2)c2ccc(F)cc2n1 | -11.09% |
| O=C(O)C(F)(F)F.c1cnc(N2CCCC3(CCN(CC4CCC4)C3)C2)nc1 (stereo not drawn) | -2.816% |
| Cc1cc(C)nc(Nc2ccc(C3CCCCN3)cn2)n1 (stereo not drawn) | 126% |
| Cc1ccccc1CC(C)NCc1c(C)nn(C)c1N1CCOCC1.Cl (stereo not drawn) | 6.405% |
| Cc1n[nH]c(C)c1CC(=O)N1CCN(C)C2(CCNC(=O)CC2)C1 (stereo not drawn) | 2.016% |
| N#Cc1ccc(C(=O)NS(=O)(=O)c2ccc(C#N)c(Cl)c2)cc1 | -4.058% |
| Cc1noc(C)c1CN1CC[C@@H]2O[C@@H](COCC(C)C)CC[C@@H]21.O=C(O)C(F)(F)F | -18.54% |
| CC(C)N1CCOC(c2ccnc(N(C)C)n2)C1 (stereo not drawn) | 82.78% |
| COc1ncccc1CN1CC[C@H]2O[C@H](c3nnc(C)o3)CC[C@H]21 | -0.9405% |
| CC(C)n1[nH]c(=O)c2c1NC(=O)CSC2c1ccc(OCC(N)=O)cc1 (stereo not drawn) | 116.2% |
| O=C(Nc1ccccc1)[C@H]1CN2CC[C@H]1C[C@@H]2Cn1cc(CCO)nn1 | -5.907% |
| COCCN1CCCC12CCCN(c1ncccn1)C2 (stereo not drawn) | -3.4% |
| CC(C)CNC(=O)[C@H]1C[C@@H]2CN(Cc3cccnc3)C[C@H]1O2.O=C(O)C(F)(F)F.O=C(O)C(F)(F)F | 1.995% |
| CC(C)NC(=O)N1CCOC2(CCCNC2)C1 (stereo not drawn) | -11.25% |
| COCCn1cc(C(=O)NCCS(N)(=O)=O)c2ccccc21 | 11.42% |
| O=C(O)C(F)(F)F.c1cnc(NC[C@@H]2CCC[C@@H]3CN(Cc4cccnc4)C[C@@H]32)nc1 | -1.894% |
| Cc1noc(C)c1CN1C[C@H](OCC2CC2)[C@H]2COC[C@H]21.O=C(O)C(F)(F)F | -11.17% |
| Cc1cnc(N2CCCC3(CCCN(C)C3)C2)nc1 (stereo not drawn) | -6.547% |
| CCN1CCC2(CC1)CC(Nc1ncccn1)CO2 (stereo not drawn) | -3.551% |
| Clc1cc(N2CCN3CCCCC3C2)nc2[nH]ccc12 (stereo not drawn) | 91.81% |
| CN1[C@@H](C(=O)NCC2CC2)C[C@@H]2CN(c3ncccn3)C[C@@H]21 | -3.694% |
| Cc1noc(C)c1CN1CC[C@@H]2O[C@H](COCC(C)C)CC[C@@H]21.O=C(O)C(F)(F)F | 9.009% |

| SMILES | Percent Effect |
| --- | --- |
| COC(=O)C(CO)NC(=O)c1cn(Cc2ccccc2F)nn1 (stereo not drawn) | -17.52% |
| Cn1cc(C2=CCN(CCCOc3ccc(C(N)=O)cc3)CC2)cn1 | -2.558% |
| COCCN1CC[C@]2(CN(Cc3cccnc3)C[C@H]2C)C1=O.O=C(O)C(F)(F)F.O=C(O)C(F)(F)F | 106.1% |
| CCCN1CCN(C(=O)c2cccc(C)n2)[C@H]2CS(=O)(=O)C[C@H]21 | -6.939% |
| Cc1cnc(N2CCC3(CCCCN3C)C2)nc1.O=C(O)C(F)(F)F (stereo not drawn) | -23.72% |
| Cc1noc(C)c1CN1CCN(C)c2ncccc2C1.O=C(O)C(F)(F)F.O=C(O)C(F)(F)F | -16.26% |
| c1ccc2c(c1)CCC21CN(CCc2ccncc2)CCO1 (stereo not drawn) | -6.517% |
| CCC1CNCc2cc3c(OC)ccc(OC)c3nc2O1 (stereo not drawn) | 82.52% |
| O=C(Cc1ccc(O)c(F)c1)N1CCN(CC2CC2)[C@@H]2CS(=O)(=O)C[C@@H]21 | -17.2% |
| CC(=O)N1CC2(CCNCC2)c2cc(Cl)ccc21.Cl | 94.12% |
| O=C(O)C(F)(F)F.O=C(O)C(F)(F)F.c1ccc(CN2CC[C@H]3CO[C@H](CNc4ncccn4)[C@H]3C2)cc1 | 109.8% |
| CC(C)(C)CC(=O)N1C[C@@H]2C[C@H]1CN2.Cl | -16.89% |
| O=C(O)C(F)(F)F.O=C(O)C(F)(F)F.O=C1CO[C@@H]2CN(CC3CCOCC3)C[C@H]2N1Cc1ccncc1 | 87.76% |
| Cn1ccnc1CN1CC2(CCN(Cc3ccncc3)C2)C1 | -5.589% |
| O=C(O)C(F)(F)F.O=C(O)C(F)(F)F.c1cncc(COC[C@@H]2CCC[C@]23CNCCO3)c1 | 101.8% |
| CCCn1nc(C)c(-c2cncn2CC2(N(C)C)CCC(C)CC2)c1C (stereo not drawn) | 117% |
| Cc1noc(C)c1CN1CCCC2(C1)CN(c1nncs1)CCO2 (stereo not drawn) | -8.738% |
| Cc1cccc(CN2CC[C@@H]3[C@@H]2CCN3C(=O)Cc2ccsc2)n1.O=C(O)C(F)(F)F.O=C(O)C(F)(F)F | 119.7% |
| Cc1nc(CN2CCO[C@H]3CN(C(=O)Cc4cccs4)C[C@H]32)cs1 | 2.702% |
| CCN(CC)C[C@H]1CN2CC[C@H]1C[C@@H]2CNC(=O)c1ccco1 | -16.25% |
| O=C(O)C(F)(F)F.O=C(O)C(F)(F)F.O=C(O)C(F)(F)F.c1ccc(CO[C@@H]2CN(Cc3cccnc3)[C@@H]3COC[C@@H]32)nc1 | 110.7% |
| COc1ncccc1CN1CC[C@H]2O[C@@H](c3nnc(C)o3)CC[C@H]21 | -10.73% |
| O=C(C1CCCC1)N1CCO[C@@H]2CNC[C@@H]21 | -1.725% |
| CC1CCN(C[C@H]2CN3CC[C@H]2C[C@@H]3CNC(=O)Nc2ccsc2)CC1 | 0.4847% |
| CN1CCN(C[C@H]2CN3CC[C@H]2C[C@@H]3CNC(=O)c2ccco2)CC1 | -8.219% |
| CC(C)c1nc(N2CCN3CCCC3C2)c2cnn(C)c2n1 (stereo not drawn) | 18.47% |
